Data on five compounds can be found in PubChem BioAssay (NCI).

The nature of assay [1]: NCI Yeast Anticancer Drug Screen. Data for the rad50 strain (AID 155).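 Also: 0% = growth of vehicle-only cultures of the same strain.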 Conditions: S. cerevisiae rad50 strain growth inhibition, stronger effect = higher value. In short, it runs like this:
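Inhibition values express reduced yeast growth in compound-treated cultures relative to vehicle-treated controls.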

The nature of assay [2]: NCI Yeast Anticancer Drug Screen. Data for the mec2-1 strain (AID 157). Conditions: S. cerevisiae mec2-1 strain, stronger effect = higher value. Put shortly: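 Vehicle-treated cultures served as reference for growth inhibition of compound-exposed mec2-1 yeast.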
Assay [3] is described as follows: NCI Yeast Anticancer Drug Screen. Data for the sgs1 mgt1 strain (AID 161).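 Also: 0% = growth of cultures given vehicle only.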 Conditions: S. cerevisiae sgs1 mgt1 strain, stronger effect = higher value. Put shortly:
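Mutant yeast exposed to compound; growth scored against vehicle-only wells.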

A short description of assay [4]: NCI Yeast Anticancer Drug Screen. Data for the cln2 rad14 strain (AID 165).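 Also: 0% = growth equal to vehicle treated cultures.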 Conditions: S. cerevisiae cln2 rad14 strain, stronger effect = higher value. In short, it runs like this: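 Each compound was tested on cln2 rad14 yeast. Inhibition of growth was calculated against vehicle-exposed controls.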
The nature of assay [5]: NCI Yeast Anticancer Drug Screen. Data for the bub3 strain (AID 167). Conditions: S. cerevisiae bub3 mutant strain, stronger effect = higher value. In short, it runs like this:
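Steps: expose the mutant yeast strain to compound; grow alongside vehicle-treated cultures; measure growth; express inhibition against the vehicle cultures.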

A short description of assay [6]: NCI Yeast Anticancer Drug Screen. Data for the mlh1 rad18 strain (AID 175). Conditions: S. cerevisiae mlh1 rad18 strain growth inhibition, stronger effect = higher value. In short, it runs like this:
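Vehicle-treated cultures served as the reference for growth inhibition in a yeast strain carrying DNA damage repair alterations exposed to each compound.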

[7] abbreviates: at 5.0 µM (retest, dose inferred, filed as 0.5).
Where [8] appears, read: at 50.0 µM (retest, dose inferred, filed as 5.0).

Molecules are shown by their SMILES. The panel holds about 79,000 compounds, 15% with a hit somewhere; the sample as a whole holds those more often. Values without a mark were called inactive. The source made the active and inactive calls. Rule as the data show it: active = growth inhibition above about 70%; inactive = the rest.

Consider `Oc1c(Cl)cc(Cl)cc1C=Nc1cc(C(F)(F)F)ccc1Cl`, for which the growth inhibition in assay [1] (setting [7]) is 76% (active); in assay [1] (setting [8]), 100% (active); in assay [1] (at 50.0 µM), 91.8% (active); in assay [2] (setting [7]) it was 50%; in assay [2] (setting [8]), 99% (active); in assay [2] (at 50.0 µM), 74.4% (active). In addition, the growth inhibition in assay [3] (setting [7]) was 46%; in assay [3] (setting [8]), 100% (active); in assay [3] (at 50.0 µM) it was 91.7% (active); in assay [4] (setting [7]), 8%; in assay [4] (setting [8]), 76% (active); in assay [4] (at 50.0 µM) it was 55.1%. Moreover, the growth inhibition is 5% in assay [5] (setting [7]); 50% in assay [5] (setting [8]); 77.4% (active) in assay [5] (at 50.0 µM); 50% in assay [6] (setting [7]); 99% (active) in assay [6] (setting [8]); 85.9% (active) in assay [6] (at 50.0 µM).
On to `Cc1ccc(S(=O)(=O)C(=S)Sc2ccccc2)cc1`, for which the growth inhibition in assay [1] (setting [7]) was 6%; in assay [1] (setting [8]), 82% (active); in assay [1] (at 50.0 µM) it was 45.5%; in assay [2] (setting [7]) it was 8%; in assay [2] (setting [8]), 89% (active); in assay [2] (at 50.0 µM), 39.5%. Moreover, the growth inhibition in assay [3] (setting [7]) was 10%; in assay [3] (setting [8]) it was 88% (active); in assay [3] (at 50.0 µM) it was 80.6% (active); in assay [4] (setting [7]), 6%; in assay [4] (setting [8]), 63%; in assay [4] (at 50.0 µM), 33.7%. For the same compound, the growth inhibition in assay [5] (setting [7]) is 17%; in assay [5] (setting [8]), 90% (active); in assay [5] (at 50.0 µM), 36.5%; in assay [6] (setting [7]) it was 11%; in assay [6] (setting [8]), 92% (active); in assay [6] (at 50.0 µM), 79.8% (active).
Consider `COc1ccc(C=O)cc1C[P+](c1ccccc1)(c1ccccc1)c1ccccc1`, for which the growth inhibition is 46% in assay [1] (setting [7]); 97% (active) in assay [1] (setting [8]); 98% (active) in assay [1] (at 50.0 µM); 38% in assay [2] (setting [7]); 99% (active) in assay [2] (setting [8]); 97.6% (active) in assay [2] (at 50.0 µM). For the same compound, the growth inhibition is 51% in assay [3] (setting [7]); 99% (active) in assay [3] (setting [8]); 98.4% (active) in assay [3] (at 50.0 µM); 13% in assay [4] (setting [7]); 94% (active) in assay [4] (setting [8]); 98.3% (active) in assay [4] (at 50.0 µM). The growth inhibition is 54% in assay [5] (setting [7]); 98% (active) in assay [5] (setting [8]); 97.5% (active) in assay [5] (at 50.0 µM); 39% in assay [6] (setting [7]); 94% (active) in assay [6] (setting [8]); 97.9% (active) in assay [6] (at 50.0 µM).
Turning to `O=C(O)CCCCCCCCCC[S+](CCO)CCO`, the growth inhibition in assay [1] (setting [7]) is -2%; in assay [1] (setting [8]) it was 31%; in assay [1] (at 50.0 µM) it was 43.2%; in assay [2] (setting [7]), 3%; in assay [2] (setting [8]) it was 29%; in assay [2] (at 50.0 µM), 26.4%. Besides, the growth inhibition in assay [3] (setting [7]) is 2%; in assay [3] (setting [8]), 50%; in assay [3] (at 50.0 µM), 62.1%; in assay [4] (setting [7]), 20%; in assay [4] (setting [8]), 12%; in assay [4] (at 50.0 µM), 67.5%. For the same compound, the growth inhibition in assay [5] (setting [7]) is 3%; in assay [5] (setting [8]) it was 12%; in assay [5] (at 50.0 µM), 37.4%; in assay [6] (setting [7]), 1%; in assay [6] (setting [8]) it was 44%; in assay [6] (at 50.0 µM) it was 34.5%.
On to `O=S1(=O)C=C(c2ccccc2)S(=O)(=O)C=C1c1ccccc1`, for which the growth inhibition was -1% in assay [1] (setting [7]); 85% (active) in assay [1] (setting [8]); 89% (active) in assay [1] (at 50.0 µM); 3% in assay [2] (setting [7]); 76% (active) in assay [2] (setting [8]); 89.7% (active) in assay [2] (at 50.0 µM). Besides, the growth inhibition in assay [3] (setting [7]) was 0%; in assay [3] (setting [8]) it was 63%; in assay [3] (at 50.0 µM), 95.2% (active); in assay [4] (setting [7]) it was 0%; in assay [4] (setting [8]), 94% (active); in assay [4] (at 50.0 µM), 57.9%. For the same compound, the growth inhibition in assay [5] (setting [7]) is -5%; in assay [5] (setting [8]), 81% (active); in assay [5] (at 50.0 µM) it was 91.8% (active); in assay [6] (setting [7]) it was 0%; in assay [6] (setting [8]), 85% (active); in assay [6] (at 50.0 µM), 91.2% (active).
